HT1080NT lethal – kills 2HG-producing HT-1080-NT fibrosarcoma cells | 360,000 compounds, 1.6% hits | Potency, µM (series often up to 46.1 µM), most hits filed as cytotoxic | HT-1080-NT fibrosarcoma viability, CellTiter-Glo ATP luminescence, 48 h | AID 686970;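 also: NT is the 2HG producing partner of a matched IDH1 knockdown line; nearly all actives have a fitted effect of over 55% in size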
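Viability of the 2HG-overproducing fibrosarcoma line after 48 hours of compound exposure at 37 degrees C was determined by luminescence with CellTiter-Glo, and concentration-effect curves were then fitted and categorized.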
IL1B secr inh – blocks inflammasome-driven IL-1 beta release. 360,000 compounds, 4.7% hits. THP-1 LPS/ATP IL-1B secretion, AlphaLISA, 16 h; stronger effect = lower value. activity change, % at 57.5 µM; in the data active = activity change below about -50%; inconclusive = mostly about -30% to -49%
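Secreted IL-1B measured by AlphaLISA bead assay after 16 h compound exposure of THP-1 cells; compounds (final up to 57.5 uM) added 1 h before LPS (250 ng/mL) and ATP (1.25 mM) stimulation; lower signal means less secretion.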
ELG1 repair inh – ELG1-dependent DNA repair inhibition; HEK293T ELG1-luciferase reporter, luminescence, 16 h; DNA damage induced by 5-fluorouridine; Potency, µM (highest dose often 46.1 µM), actives largely listed as inhibitors; 330,000 compounds, 2.3% hits; AID 504467; also: nearly all actives have a fitted effect of over 55% in size
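HEK293T cells expressing luciferase-tagged ELG1 (2,000/well) received 5-Fluorouridine plus compound or DMSO for 16 hr at 37 °C. Luciferase was read by ONE-Glo luminescence after 30 min at room temperature.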
DT40 TDP1 CPT – growth inhibition of DT40 Tdp1-/-;hTDP1 cells with camptothecin (screen for TDP1 inhibitors). Potency, µM (titrated, usually from 46.2 µM), hits mostly inhibitors. 420,000 compounds, 12% hits. chicken DT40 Tdp1-/-;hTDP1 cells + 20 nM CPT, ATP luminescence, 48 h; also: nearly all actives have a fitted effect of over 55% in size
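Chicken DT40 Tdp1-/- cells complemented with human TDP1, 400 cells/well, exposed to compounds plus 20 nM camptothecin for at least 48 h at 37 C; viability read as ATP content by CellTiter-Glo luminescence.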
HT1080 IDH1KD tx – toxicity to HT-1080 IDH1 knockdown cells (counter line). HT-1080 IDH1 knockdown viability, ATP luminescence, 48 h. Potency, µM (series often up to 46.1 µM), most hits filed as cytotoxic. 360,000 compounds, 2% hits. AID 686971
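Viability of IDH1-knockdown HT-1080 fibrosarcoma cells was assessed by CellTiter-Glo after 48 h at 37 °C with titrated compound; concentration-effect curves were classified by fit quality and response size.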
DT40 TDP1 no CPT – qHTS for Inhibitors of human tyrosyl-DNA phosphodiesterase 1 (TDP1): qHTS in cells in absence of CPT; 420,000 compounds, 15% hits; DT40 Tdp1-/- hTDP1 cells, no CPT, ATP luminescence, 48 h; AID 686978, 2013; Potency, µM (highest dose often 46.2 µM), most hits filed as inhibitors; also: nearly all actives have a fitted effect of over 55% in size
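No-CPT arm: Tdp1-/-;hTDP1 DT40 cells (400/well) plus compounds, incubated ≥48 hr at 37 °C. Readout CellTiter-Glo luminescence.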
Numbers stand for hits; i = inactive; ? = inconclusive; nt = no result given; [ ] = dose if it differs, or a comment. Shown are actives, neighbours in structure and some others; about 19% of the full set was active somewhere. Unless noted, calls follow the shape of the dose curve; as a rule, active = well fitted curve in the direction sought with a large enough effect; inconclusive = small, poorly fitted or top-dose-only effect, or another doubt; inactive = no such curve, though single readings can be large; an effect the other way counts as inactive or inconclusive.

SMILES | HT1080NT lethal | IL1B secr inh | ELG1 repair inh | DT40 TDP1 CPT | HT1080 IDH1KD tx | DT40 TDP1 no CPT
O=C(C[C@@H]1CC[C@@H]2[C@H](COC[C@H](O)CN2Cc2cccc(C(F)(F)F)c2)O1)NCc1ccc(Cl)cc1 | i | i | nt | 12µM | i | 8.2µM
c1ccc(N2CCN(c3ccccc3)CC2)cc1 | nt | nt | nt | i | nt | i
Cc1ccc(C(O)(C(=O)OC(C)C)C(O)c2ccccc2)cc1 (centres undefined) | i | i | nt | i | i | ?
Cc1cccc(C)c1-n1nnnc1C(c1ccccc1)N1CCC2(CC1)C(=O)NCN2c1ccccc1 (centres undefined) | ? | ? | nt | 23µM | ? | 21µM
O=C(CCC(=O)N1C[C@H]2C[C@@H](C1)c1cccc(=O)n1C2)NCc1cccc(C(F)(F)F)c1 | i | i | i | i | ? | i
CCCCNC(=S)N(CCN(CC)CC)Cc1cc2cc3c(cc2[nH]c1=O)OCO3 | i | ? | i | ? | i | 15µM
CC(C)CN1Cc2cc(-c3ccccc3)ccc2-n2nncc2C1 | i | ? | nt | ? | i | ?
COc1ccc(C(c2nnnn2-c2c(C)cccc2C)N2CCC3(CC2)C(=O)NCN3c2ccccc2)cc1 (centres undefined) | 23µM | -64 | nt | 15µM | ? | 21µM
CC(C)[C@@]1(NC(=O)[C@H]2CC3c4cccc5[nH]cc(c45)C[C@H]3N(C)C2)O[C@@]2(O)C3CCCN3C(=O)[C@@H](Cc3ccccc3)N2C1=O (some centres undefined) | nt | nt | nt | 15µM | nt | 15µM
COc1ccc(-c2ccc3c(c2)CN(CC(C)C)Cc2cnnn2-3)cc1 | i | ? | nt | 16µM | i | ?
CN(C)C1(c2nnnn2CCOC(=O)Nc2ccc(Cl)cc2)CCCCC1 | i | i | ? | ? | i | 18µM
COC(=O)C1=C(N)Oc2cc(C)oc(=O)c2C12C(=O)Nc1ccccc12 (centres undefined) | i | i | i | ? | i | 16µM
O=C1C=C(N2CC2)c2ccccc2C1=O | 23µM | i | nt | ? | ? | ?
O=C(CCC1CCCN(Cc2cccc3c2OCO3)C1)NCc1ccc(F)c(F)c1 (centres undefined) | i | i | i | ? | i | ?
COC(=O)C1=C(C)NC(C)=C(C(=O)O[C@H]2CCN(Cc3ccccc3)C2)[C@H]1c1cccc([N+](=O)[O-])c1 | nt | nt | nt | ? | nt | 24µM
COc1ccc(-c2ccc3c(c2)CN(c2cccc(Cl)c2)Cc2cnnn2-3)cc1 | i | i | nt | ? | i | ?
O=c1[nH]c(=S)[nH]c(O)c1N=Nc1ccc2c(c1)OCCO2 | i | i | ? | 15µM | i | 26µM
O=C(O)[C@@H](O)[C@H](O)[C@H](O)[C@@H](O)C(=O)O | nt | nt | nt | i | nt | i
CCc1nc2c(OCc3ccc(C(F)(F)F)cc3)cccn2c1N(C)C(=O)C(C)C | i | i | nt | ? | i | 26µM
NC(Cc1ccccc1)c1nn[nH]n1 (centres undefined) | i | i | nt | i | i | i
O=c1[nH]c(=O)n(Cc2ccc(F)cc2)c(O)c1C=NCCCO | i | i | i | i | i | i
O=C1NC(=O)C(=O)C(=O)N1 | nt | nt | nt | ? | nt | i
Cc1cccc(C)c1-n1nnnc1C(c1ccnc2ccccc12)N1CCC2(CC1)C(=O)NCN2c1ccccc1 (centres undefined) | ? | ? | nt | 23µM | ? | 15µM
Cc1cc(C)cc(NC2=NCCCS2)c1 | i | i | i | ? | i | i
O=c1c2ccccc2nc(/C=C/c2cccc3ccccc23)n1-c1ccc(Cl)cc1 | nt | nt | nt | 21µM | nt | 26µM
CCN(CC)C(=O)c1ccc(NC(=O)c2c(C)noc2C)cc1 | i | i | i | i | i | i
COc1cccc(/C=C/c2nc3ccccc3c(=O)n2-c2ccc(Cl)cc2)c1OC | nt | nt | nt | 15µM | nt | ?
CN(CC(=O)N[C@H](CO)Cc1ccccc1)C(=O)[C@H](CCS(C)=O)NC(=O)[C@@H](N)Cc1ccc(O)cc1 (some centres undefined) | nt | nt | nt | i[4.12 µM] | nt | i[4.12 µM]
CC(C)(C)C(=O)N1Cc2cnnn2-c2ccccc2C1C#N (centres undefined) | i | i | nt | i | i | i
